Results published in PubChem BioAssay (NCI).
The panel holds about 79,000 compounds, 15% with a hit somewhere; the sample as a whole holds those more often. Activity calls are given as the source filed them. Cut-off read from the data, not from the text of the source: active = growth inhibition above about 70%; inactive = the rest.

Assay: NCI Yeast Anticancer Drug Screen. Data for the sgs1 strain (AID 173);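 note: 0% = growth of vehicle-only control cultures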
Conditions: S. cerevisiae sgs1 mutant, hits give high values
Protocol: Growth inhibition of yeast strains with defined genetic alterations is measured as a screen for potential anti-cancer activity. Selected strains with alterations in DNA damage repair or cell cycle control were exposed to compounds and growth inhibition was measured relative to vehicle treated controls. The strain used in this assay is sgs1

Measured: growth inhibition

O=C1c2ccccc2C(=O)c2cc(S(=O)(=O)Nc3ccccc3)ccc21
inactive: at 1.2 µM 2% | at 3.7 µM 5% | at 11.0 µM 18% | at 33.0 µM 22% | at 100.0 µM 18%

CCn1ncc(N=O)c1N
inactive: at 1.2 µM 5% | at 3.7 µM 16% | at 11.0 µM 26% | at 33.0 µM 39% | at 100.0 µM 61%

O=Cc1coc2ccccc2c1=O
inactive: at 1.2 µM 0% | at 3.7 µM 14% | at 11.0 µM 23% | at 33.0 µM 32% | at 100.0 µM 60%

O=Nn1c2ccccc2c2ccccc21
inactive: at 1.2 µM -3% | at 3.7 µM 5% | at 11.0 µM 10% | at 33.0 µM 7% | at 100.0 µM 66%

O=C(/C=C/c1cccc(Br)c1)c1ccc(Cl)cc1
active: at 100.0 µM 73%
inactive: at 1.2 µM -67% | at 3.7 µM -42% | at 11.0 µM -7% | at 33.0 µM 31%

CC(=O)C1(O)Cc2c(O)c3c(c(O)c2C(OC2CC(N)C(O)C(C)O2)C1)C(=O)c1ccccc1C3=O (stereo not given)
inactive: at 1.2 µM -14% | at 3.7 µM 60%
active: at 11.0 µM 93% | at 33.0 µM 97% | at 100.0 µM 98%

OCCNCCOc1ccc(/C(=C(/Cl)c2ccccc2)c2ccccc2)cc1
active: at 33.0 µM 98% | at 100.0 µM 98%
inactive: at 1.2 µM -15% | at 3.7 µM -23% | at 11.0 µM 32%

Cc1cc(O)c2c(c1O)C(=O)C13C(=C2O)C(=O)C2C(O)C1C1C(O)C3C(=O)C3=C(O)c4c(O)cc(C)c(O)c4C(=O)C321 (stereo not given)
active: at 33.0 µM 80% | at 100.0 µM 80%
inactive: at 1.2 µM 29% | at 3.7 µM 31% | at 11.0 µM 54%
